# Assays:
# Experiment in all cases: cell viability of combination (% of vehicle); higher = less cytotoxic
# Settings in all cases: 1 µM; 72 h; partner dose: 10 nM
# HCI01 [1] = test system: HCI01 (cells of a triple-negative basal-like breast cancer xenograft)
# Method: (§1)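 PDX cells were treated for 72 h with each drug at 1 µM plus carfilzomib (10 nM; 100 nM for WHIM2). Luciferase viability is expressed as percent of vehicle.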
# UCD52 [2] = test system: UCD52 (cells of a triple-negative basal-like breast cancer xenograft)
# Method: as §1
# WHIM30 = test system: WHIM30 (cells of a triple-negative basal-like breast cancer xenograft)
# Method: as §1
# HCI01 [3] = test system: HCI01; remark: listed apart in the source
# Method: (§2)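 PDX cells were treated for 72 h with each drug at 1 µM plus afatinib (10 nM; 1 µM for WHIM30). Luciferase viability is expressed as percent of vehicle.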
# UCD52 [4] = test system: UCD52; remark: listed apart in the source
# Method: as §2
# WHIM2 = test system: WHIM2 (cells of a triple-negative basal-like breast cancer xenograft)
# Method: as §2
compound,measurement,setting,value
COc1ccc(CN2CCN(C(c3ccc(F)cc3)c3ccc(F)cc3)CC2)c(OC)c1OC.Cl.Cl [Lomerizine HCl] + CC(C)C[C@H](NC(=O)[C@H](CCc1ccccc1)NC(=O)CN1CCOCC1)C(=O)N[C@@H](Cc1ccccc1)C(=O)N[C@@H](CC(C)C)C(=O)[C@@]1(C)CO1 [Carfilzomib],cell viability of combination,HCI01 [1],91.1
same,cell viability of combination,UCD52 [2],57.7
same,cell viability of combination,WHIM30,15.6
C=C(c1ccc(C(=O)O)cc1)c1cc2c(cc1C)C(C)(C)CCC2(C)C [Bexarotene] + CC(C)C[C@H](NC(=O)[C@H](CCc1ccccc1)NC(=O)CN1CCOCC1)C(=O)N[C@@H](Cc1ccccc1)C(=O)N[C@@H](CC(C)C)C(=O)[C@@]1(C)CO1 [Carfilzomib],cell viability of combination,HCI01 [1],71.8
same,cell viability of combination,UCD52 [2],79.6
same,cell viability of combination,WHIM30,25.7
COc1cc2ncnc(Nc3ccc(F)c(Cl)c3)c2cc1NC(=O)C=CCN1CCCCC1 + CC(C)C[C@H](NC(=O)[C@H](CCc1ccccc1)NC(=O)CN1CCOCC1)C(=O)N[C@@H](Cc1ccccc1)C(=O)N[C@@H](CC(C)C)C(=O)[C@@]1(C)CO1 [Carfilzomib],cell viability of combination,HCI01 [1],68.1
same,cell viability of combination,UCD52 [2],34.1
same,cell viability of combination,WHIM30,14.6
CN(C)c1ccc(C(=C2C=CC(=[N+](C)C)C=C2)c2ccc(N(C)C)cc2)cc1.[Cl-] [Crystal Violet] + CC(C)C[C@H](NC(=O)[C@H](CCc1ccccc1)NC(=O)CN1CCOCC1)C(=O)N[C@@H](Cc1ccccc1)C(=O)N[C@@H](CC(C)C)C(=O)[C@@]1(C)CO1 [Carfilzomib],cell viability of combination,HCI01 [1],68
same,cell viability of combination,UCD52 [2],32.3
same,cell viability of combination,WHIM30,6
COc1cc2c(Nc3ccc(Br)cc3F)ncnc2cc1OCC1CCN(C)CC1 [Vandetanib (ZD6474)] + CC(C)C[C@H](NC(=O)[C@H](CCc1ccccc1)NC(=O)CN1CCOCC1)C(=O)N[C@@H](Cc1ccccc1)C(=O)N[C@@H](CC(C)C)C(=O)[C@@]1(C)CO1 [Carfilzomib],cell viability of combination,HCI01 [1],64.1
same,cell viability of combination,UCD52 [2],39.4
same,cell viability of combination,WHIM30,15.1
CC1(COc2ccc3c(c2)ncn3-c2ccc3cccc(N4CCC(N)CC4)c3n2)COC1 + CN(C)C/C=C/C(=O)Nc1cc2c(Nc3ccc(F)c(Cl)c3)ncnc2cc1O[C@H]1CCOC1 [Afatinib],cell viability of combination,HCI01 [3],56.3
CNC(=O)c1cc(Oc2ccc(NC(=O)Nc3ccc(Cl)c(C(F)(F)F)c3)cc2)ccn1 [Sorafenib] + CC(C)C[C@H](NC(=O)[C@H](CCc1ccccc1)NC(=O)CN1CCOCC1)C(=O)N[C@@H](Cc1ccccc1)C(=O)N[C@@H](CC(C)C)C(=O)[C@@]1(C)CO1 [Carfilzomib],cell viability of combination,HCI01 [1],69
same,cell viability of combination,UCD52 [2],49
same,cell viability of combination,WHIM30,18
CCc1oc2ccccc2c1C(=O)c1cc(Br)c(O)c(Br)c1 [Benzbromarone] + CC(C)C[C@H](NC(=O)[C@H](CCc1ccccc1)NC(=O)CN1CCOCC1)C(=O)N[C@@H](Cc1ccccc1)C(=O)N[C@@H](CC(C)C)C(=O)[C@@]1(C)CO1 [Carfilzomib],cell viability of combination,HCI01 [1],84.6
same,cell viability of combination,UCD52 [2],63.1
same,cell viability of combination,WHIM30,20.1
CCOC(=O)C1=C(COCCN)NC(C)=C(C(=O)OC)C1c1ccccc1Cl (stereo unspecified) [Amlodipine] + CN(C)C/C=C/C(=O)Nc1cc2c(Nc3ccc(F)c(Cl)c3)ncnc2cc1O[C@H]1CCOC1 [Afatinib],cell viability of combination,HCI01 [3],58.2
same,cell viability of combination,UCD52 [4],79.6
same,cell viability of combination,WHIM2,51.1
Cl.Nc1ccn(C2OC(CO)C(O)C2O)c(=O)n1 (stereo unspecified) [Cytarabine hydrochloride] + CN(C)C/C=C/C(=O)Nc1cc2c(Nc3ccc(F)c(Cl)c3)ncnc2cc1O[C@H]1CCOC1 [Afatinib],cell viability of combination,HCI01 [3],46.6
same,cell viability of combination,UCD52 [4],72.2
same,cell viability of combination,WHIM2,40.3
CN1CCC(COc2cnc(-c3cccc(Cn4nc(-c5cccc(C#N)c5)ccc4=O)c3)nc2)CC1 + CN(C)C/C=C/C(=O)Nc1cc2c(Nc3ccc(F)c(Cl)c3)ncnc2cc1O[C@H]1CCOC1 [Afatinib],cell viability of combination,HCI01 [3],39.9
same,cell viability of combination,UCD52 [4],60.5
same,cell viability of combination,WHIM2,51
COC(=O)NC(C(=O)N1CCCC1c1ncc(-c2ccc(-c3ccc(-c4cnc(C5CCCN5C(=O)C(NC(=O)OC)C(C)C)[nH]4)cc3)cc2)[nH]1)C(C)C (stereo unspecified) + CN(C)C/C=C/C(=O)Nc1cc2c(Nc3ccc(F)c(Cl)c3)ncnc2cc1O[C@H]1CCOC1 [Afatinib],cell viability of combination,HCI01 [3],48.3
same,cell viability of combination,UCD52 [4],59.1
same,cell viability of combination,WHIM2,46.3
Cn1cnc2c(F)c(Nc3ccc(Br)cc3F)c(C(=O)NOCCO)cc21 + CN(C)C/C=C/C(=O)Nc1cc2c(Nc3ccc(F)c(Cl)c3)ncnc2cc1O[C@H]1CCOC1 [Afatinib],cell viability of combination,HCI01 [3],40.5
same,cell viability of combination,UCD52 [4],54
same,cell viability of combination,WHIM2,34.8
Cc1c(C(=O)NN2CCCCC2)nn(-c2ccc(Cl)cc2Cl)c1-c1ccc(Cl)cc1 [Rimonabant] + CN(C)C/C=C/C(=O)Nc1cc2c(Nc3ccc(F)c(Cl)c3)ncnc2cc1O[C@H]1CCOC1 [Afatinib],cell viability of combination,HCI01 [3],56.7
same,cell viability of combination,UCD52 [4],75
same,cell viability of combination,WHIM2,48.4
CNC(=O)c1cc(Oc2ccc(NC(=O)Nc3ccc(Cl)c(C(F)(F)F)c3)cc2)ccn1 [Sorafenib] + CN(C)C/C=C/C(=O)Nc1cc2c(Nc3ccc(F)c(Cl)c3)ncnc2cc1O[C@H]1CCOC1 [Afatinib],cell viability of combination,HCI01 [3],49.6
same,cell viability of combination,UCD52 [4],52.2
same,cell viability of combination,WHIM2,48.5
CN(C)c1ccc(C(=C2C=CC(=[N+](C)C)C=C2)c2ccc(N(C)C)cc2)cc1.[Cl-] [Crystal Violet] + CN(C)C/C=C/C(=O)Nc1cc2c(Nc3ccc(F)c(Cl)c3)ncnc2cc1O[C@H]1CCOC1 [Afatinib],cell viability of combination,HCI01 [3],45
same,cell viability of combination,UCD52 [4],41
same,cell viability of combination,WHIM2,28.4
CSc1ccc2c(c1)N(CCC1CCCCN1C)c1ccccc1S2.Cl (stereo unspecified) [Thioridazine HCl] + CN(C)C/C=C/C(=O)Nc1cc2c(Nc3ccc(F)c(Cl)c3)ncnc2cc1O[C@H]1CCOC1 [Afatinib],cell viability of combination,HCI01 [3],61.8
same,cell viability of combination,UCD52 [4],58.1
same,cell viability of combination,WHIM2,47.4
CCCCCCCCCCCC1=C(O)C(=O)C=C(O)C1=O [Embelin] + CN(C)C/C=C/C(=O)Nc1cc2c(Nc3ccc(F)c(Cl)c3)ncnc2cc1O[C@H]1CCOC1 [Afatinib],cell viability of combination,HCI01 [3],52.9
same,cell viability of combination,UCD52 [4],67.8
same,cell viability of combination,WHIM2,42.9
[O-]n1ccccc1=S.[O-]n1ccccc1=S.[Zn+2] [Zinc Pyrithione] + CN(C)C/C=C/C(=O)Nc1cc2c(Nc3ccc(F)c(Cl)c3)ncnc2cc1O[C@H]1CCOC1 [Afatinib],cell viability of combination,HCI01 [3],47.4
same,cell viability of combination,UCD52 [4],56
same,cell viability of combination,WHIM2,33.9
C=C(c1ccc(C(=O)O)cc1)c1cc2c(cc1C)C(C)(C)CCC2(C)C [Bexarotene] + CN(C)C/C=C/C(=O)Nc1cc2c(Nc3ccc(F)c(Cl)c3)ncnc2cc1O[C@H]1CCOC1 [Afatinib],cell viability of combination,HCI01 [3],51.8
same,cell viability of combination,UCD52 [4],82.4
same,cell viability of combination,WHIM2,35.7
COc1cc2nccc(Oc3ccc(NC(=O)NC4CC4)c(Cl)c3)c2cc1C(N)=O [Lenvatinib (E7080)] + CN(C)C/C=C/C(=O)Nc1cc2c(Nc3ccc(F)c(Cl)c3)ncnc2cc1O[C@H]1CCOC1 [Afatinib],cell viability of combination,HCI01 [3],40
same,cell viability of combination,UCD52 [4],39.8
same,cell viability of combination,WHIM2,32.5
CC(C)CC(NC(=O)C(CCc1ccccc1)NC(=O)CN1CCOCC1)C(=O)NC(Cc1ccccc1)C(=O)NC(CC(C)C)C(=O)C1(C)CO1 (stereo unspecified) [Carfilzomib (PR-171)] + CN(C)C/C=C/C(=O)Nc1cc2c(Nc3ccc(F)c(Cl)c3)ncnc2cc1O[C@H]1CCOC1 [Afatinib],cell viability of combination,HCI01 [3],17.5
same,cell viability of combination,UCD52 [4],13.1
same,cell viability of combination,WHIM2,26.7
CN1CCN(CCCN2c3ccccc3Sc3ccc(C(F)(F)F)cc32)CC1.Cl.Cl [Trifluoperazine 2HCl] + CN(C)C/C=C/C(=O)Nc1cc2c(Nc3ccc(F)c(Cl)c3)ncnc2cc1O[C@H]1CCOC1 [Afatinib],cell viability of combination,HCI01 [3],56.1
same,cell viability of combination,UCD52 [4],73.1
same,cell viability of combination,WHIM2,44
Cc1cn(-c2cc(NC(=O)c3ccc(C)c(Nc4nccc(-c5cccnc5)n4)c3)cc(C(F)(F)F)c2)cn1 [Nilotinib(AMN-107)] + CN(C)C/C=C/C(=O)Nc1cc2c(Nc3ccc(F)c(Cl)c3)ncnc2cc1O[C@H]1CCOC1 [Afatinib],cell viability of combination,HCI01 [3],45.9
same,cell viability of combination,UCD52 [4],56.1
same,cell viability of combination,WHIM2,63.2
COc1cccc2c1C(=O)c1c(O)c3c(c(O)c1C2=O)CC(O)(C(=O)CO)CC3OC1CC(N)C(O)C(C)O1.Cl (stereo unspecified) [Epirubicin HCl] + CN(C)C/C=C/C(=O)Nc1cc2c(Nc3ccc(F)c(Cl)c3)ncnc2cc1O[C@H]1CCOC1 [Afatinib],cell viability of combination,HCI01 [3],58
same,cell viability of combination,WHIM2,10.2
Cc1ccc(NC(=O)c2ccc(CN3CCN(C)CC3)cc2)cc1Nc1nc(-c2cccnc2)cs1 [Masitinib (AB1010)] + CN(C)C/C=C/C(=O)Nc1cc2c(Nc3ccc(F)c(Cl)c3)ncnc2cc1O[C@H]1CCOC1 [Afatinib],cell viability of combination,HCI01 [3],47.8
same,cell viability of combination,UCD52 [4],64.5
same,cell viability of combination,WHIM2,54.7
COCCn1c2c([n+](Cc3cnccn3)c1C)C(=O)c1ccccc1C2=O.[Br-] + CN(C)C/C=C/C(=O)Nc1cc2c(Nc3ccc(F)c(Cl)c3)ncnc2cc1O[C@H]1CCOC1 [Afatinib],cell viability of combination,HCI01 [3],18.3
same,cell viability of combination,UCD52 [4],15.2
same,cell viability of combination,WHIM2,11.8
CC(C)C[C@H](NC(=O)[C@H](Cc1ccccc1)NC(=O)c1cnccn1)B(O)O [Bortezomib] + CN(C)C/C=C/C(=O)Nc1cc2c(Nc3ccc(F)c(Cl)c3)ncnc2cc1O[C@H]1CCOC1 [Afatinib],cell viability of combination,HCI01 [3],22.5
same,cell viability of combination,UCD52 [4],15.1
same,cell viability of combination,WHIM2,14.4

# From the supplement of paper PMC6992640
